± gives the standard deviation of the averaged measurements.

The subject of this experiment is SW480. Put plainly: cell viability (CellTiter-Glo) relative to plate median (fraction of plate median); higher = more viable cells. The settings on record: 5 µM; treatment time 24 h; reporter: 7TFP. In a few lines: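 Colorectal cancer cell lines stably transduced with lentiviral TCF/Wnt firefly luciferase reporters (7TFP or TCF4/Wnt) were seeded in 384-well plates. 24 h later they received library compounds at a final 5 µM for 24 h. Parallel plates were read for firefly luciferase or CellTiterGlo luminescence on a Tecan F500 reader. Each well's signal was normalised to the plate median (webcellHTS2, additive, no log transformation), and the mean of two independent replicates is reported.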
(Cellular ATP, detected with luciferase, serves as a proxy for viable cell number.)
The molecule `CC(=O)OCC(=O)[C@@]1(O)CC[C@H]2[C@@H]3CCC4=CC(=O)C=C[C@]4(C)[C@H]3[C@@H](O)C[C@@]21C` had a cell viability of 0.936 ± 0.0042.

On to `Cc1cccc(C(=O)O)c1O`, for which the cell viability was 0.96 ± 0.0099.

For the molecule `COCCCOc1cc(C[C@@H](C[C@H](NC(=O)OC(C)(C)C)[C@@H]2C[C@@H](C(C)C)C(=O)O2)C(C)C)ccc1OC` [Borrelidin derivative (C30H49NO7)], the cell viability came out at 0.959 ± 0.025.

In turn, `CCCCCCCCCCCCC[N+](C)(C)Cc1ccccc1` returned a cell viability of 0.96 ± 0.057.

For `CC(C)C[C@H](NC(=O)[C@@H]1CCCN1)C(=O)N1CCNC(=O)C1=O` [Prolyl-leucyl-diketopiperazine], the cell viability came out at 0.984 ± 0.0042.

In the case of `CS(C)(=O)=O`, the cell viability turned out to be 0.962 ± 0.035.

On to `CC(=O)Nc1cc2nc3ccccc3oc-2cc1=O` [N-Acetylquestiomycin A], for which the cell viability is 1.06 ± 0.087.

As for `NS(=O)(=O)c1cc2c(cc1Cl)NC(C(Cl)Cl)NS2(=O)=O` (stereo not given), the cell viability amounted to 0.973 ± 0.0028.

In the case of `C=CC[C@@H]1/C=C(\C)C[C@H](C)C[C@H](OC)[C@H]2O[C@@](O)(C(=O)C(=O)N3CCCC[C@H]3C(=O)O[C@H](/C(C)=C/[C@@H]3CC[C@@H](O)[C@H](OC)C3)[C@H](C)[C@@H](O)CC1=O)[C@H](C)C[C@@H]2OC`, the cell viability turned out to be 1.1 ± 0.021.

Molecule `CCCCC[C@H](CC(=O)NO)C(=O)N[C@H](C(=O)N1CCC[C@H]1CO)C(C)C` showed a cell viability of 0.9655 ± 0.00071.

As to `CC(C)c1nc(N(C)S(C)(=O)=O)nc(-c2ccc(F)cc2)c1/C=C/[C@@H](O)C[C@@H](O)CC(=O)O`, the cell viability was determined as 1.02 ± 0.014.

Turning to `COc1ccc(-c2cc(=O)c3c(OC)c(OC)c(OC)c(OC)c3o2)cc1OC`, the cell viability came to 1.04 ± 0.067.

With `CC(C)(C)NC[C@H](O)COc1nsnc1N1CCOCC1`, the cell viability was found to be 0.9705 ± 0.0092.

In turn, `C=C1CCC(C2CC(=O)OC2=O)C(=O)CCC2C1CC2(C)C` (stereo not given) returned a cell viability of 0.958 ± 0.0085.

The molecule `C[C@@H]1C[C@H]2O[C@@H]2/C=C\C=C\C(=O)Cc2c(Cl)c(O)cc(O)c2C(=O)O1` [Radicicol] gave a cell viability of 1.07 ± 0.099.

For `Cc1ccc(Cl)c(Nc2ccccc2C(=O)O)c1Cl`, the cell viability was 1 ± 0.052.

On to `O=C1NS(=O)(=O)c2ccccc21`, for which the cell viability is 1.03 ± 0.044.

As to `COc1cc2c(cc1OC)Cc1cc(OC)c(OC)cc1Cc1cc(OC)c(OC)cc1C2`, the cell viability was 1.02 ± 0.033.

Consider `Clc1ccc(C(c2ccccc2Cl)C(Cl)Cl)cc1` (stereo not given), for which the cell viability worked out at 0.981 ± 0.041.

`COC[C@H]1O[C@@H](OC2OC[C@@H]3O[C@]4(O[C@H]3[C@H]2OC(=O)C(C)C)O[C@H](C)[C@@](O)(C(C)=O)[C@@H]2OCO[C@H]24)[C@@H](OC)[C@@H](O)[C@@H]1O[C@@H]1O[C@H](C)[C@H](OC)[C@H](O[C@H]2C[C@@]3(C)OC4(C[C@@H](O)[C@H](O[C@H]5C[C@@H](O)[C@H](OC(=O)c6c(C)c(Cl)c(O)c(Cl)c6OC)[C@@H](C)O5)[C@@H](C)O4)O[C@@H]3[C@@H](C)O2)[C@H]1O` (stereo not given in full) [Avilamycin A] came in with a cell viability of 0.991 ± 0.042.

For `C[C@H](CCC(=O)O)[C@H]1CC[C@H]2[C@@H]3[C@H](O)C[C@@H]4C[C@H](O)CC[C@]4(C)[C@H]3C[C@H](O)[C@]12C`, the cell viability amounted to 1.04 ± 0.066.

In turn, `COc1cccc2c1C(=O)c1c(O)c3c(c(O)c1C2=O)CC(O)(C(C)O)CC3OC1CC(NC=O)C(O)C(C)O1` (stereo not given) [Baumycin C2] came in with a cell viability of 1 ± 0.036.

The molecule `COc1cc2nc(N3CCN(C(=O)C4CCCO4)CC3)nc(N)c2cc1OC` (stereo not given) had a cell viability of 1.03 ± 0.05.

As to `CC(=O)O[C@H]1CC[C@@]2(C)[C@H](CC[C@@H]3[C@@H]2CC[C@]2(C)[C@@H]4[C@H](C[C@@H]32)O[C@]2(CC[C@@H](C)CO2)[C@H]4C)C1`, the cell viability worked out at 0.977 ± 0.0014.

The molecule `OC[C@H]1O[C@@H](Oc2ccc(O)cc2)[C@H](O)[C@@H](O)[C@@H]1O` showed a cell viability of 0.936 ± 0.018.

The molecule `CC(C(=O)O)c1ccc(-c2ccccc2)c(F)c1` (stereo not given) registered a cell viability of 1.04.

Take `CC1=CCCC(C)=CCC(C)(C)C=CC1` [HUMULENE (alpha)]: the cell viability is 0.965 ± 0.021.

Turning to `O=C1c2ccccc2C(=O)c2c(Cl)cccc21` [Chloro-Anthraquinone], the cell viability came to 0.974 ± 0.017.

In the case of `OC1(c2ccc(Cl)c(C(F)(F)F)c2)CCN(CCCC(c2ccc(F)cc2)c2ccc(F)cc2)CC1`, the cell viability stood at 0.994 ± 0.023.

Regarding `O=c1c(O)c(-c2ccccc2)oc2ccccc12`, the cell viability was found to be 1 ± 0.027.

As to `CCN(CC)CCNC(=O)c1cc(Cl)c(N)cc1OC`, the cell viability was found to be 0.993 ± 0.025.

Consider `CC1(C)OC(=O)NC1=O`, for which the cell viability came out at 0.965 ± 0.092.

As to `S=P(N1CC1)(N1CC1)N1CC1`, the cell viability was 1.01 ± 0.03.

Take `CN[C@@H]1[C@H](O)[C@H](NC)[C@H]2O[C@@]3(O)C(=O)C[C@@H](C)O[C@H]3O[C@@H]2[C@H]1O`: the cell viability came to 0.978 ± 0.025.

As to `COc1ccc(CN(CCN(C)C)c2ncccn2)cc1`, the cell viability was found to be 1 ± 0.055.

Molecule `NC(=O)c1cc[n+](CC2=C(C(=O)O)N3C(=O)[C@@H](NC(=O)[C@@H](c4ccccc4)S(=O)(=O)[O-])[C@H]3SC2)cc1` registered a cell viability of 1.07 ± 0.085.

Turning to `CC1(C)S[C@@H]2[C@H](NC(=O)[C@H](NC(=O)N3CCNC3=O)c3ccccc3)C(=O)N2[C@H]1C(=O)O`, the cell viability was 0.956 ± 0.046.

In turn, `COc1ccccc1OCC(O)CN1CCN(CC(=O)Nc2c(C)cccc2C)CC1` (stereo not given) came in with a cell viability of 0.944 ± 0.013.

In the case of `COc1c2ccoc2nc2c(OC)c(OCC(O)C(C)(C)O)ccc12` (stereo not given), the cell viability was 1 ± 0.013.

In turn, `Cc1c(NC(C)C)c(=O)n(-c2ccccc2)n1C` showed a cell viability of 1.03 ± 0.045.

These data come from the supplement of paper PMC6522484.
